From the supplement of paper PMC8047044
± gives the standard deviation of the averaged measurements.

Experiments:
[1] = tested on: Neuro-2a; assay: neurite formation score, plate-normalized to DMSO control mean 5.04 (score (0-8 scale)); higher = more or longer neurites; details: 1 µM
Protocol: (§1)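 Neuro-2a mouse neuroblastoma cells in PLL-coated 96-well plates were pre-treated for 1 h in DMEM(+) with each kinase inhibitor at 1 µM, then switched to serum-free DMEM(-) with inhibitor to induce neurite outgrowth and fixed about 2-3 h later. Three blinded observers scored neurite formation from 0 (no neurites) to 8 (long neurites on almost all cells).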

[2] = tested on: Neuro-2a; assay: as above; details: 0.1 µM
Protocol: as §1, with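 “at 0.1” for “at 1”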

Row | SMILES | neurite formation score [1] | neurite formation score [2]
1 | C#Cc1cccc(Nc2ncnc3cc4c(cc23)OCCOCCOCCO4)c1 [Icotinib] | 4.8 | 5.09
2 | O=c1cc(-c2cccc3c2Sc2ccccc2S3)oc(N2CCOCC2)c1 | 3.69 | 1.92
3 | O=c1cc(-c2ccccc2)oc2c(O)c(O)ccc12 [7,8-Dihydroxyflavone] | 4.21 | 5.08
4 | O=C(Nc1nc2cccc(-c3ccc(CN4CCS(=O)(=O)CC4)cc3)n2n1)C1CC1 | 4.88 ± 0.58 | 5 ± 0.35
5 | COc1cc2nccc(Oc3ccc(NC(=O)C4(C(=O)Nc5ccc(F)cc5)CC4)cc3)c2cc1OC | 3.57 | 4.38
6 | CN1CCN(c2ccc3nc(-c4c(N)c5c(F)cccc5[nH]c4=O)[nH]c3c2)CC1 [Dovitinib (TKI-258, CHIR-258)] | 4.88 | 4.08
7 | O=C(NC(NC(=S)Nc1ccc(F)c([N+](=O)[O-])c1)C(Cl)(Cl)Cl)C(c1ccccc1)c1ccccc1 (centres undefined) | 3.96 | 4.25
8 | C[C@@H]1CCNC(=O)c2cc3ccc(C(=O)Nc4nc5ccccc5n4CCCN(C)C)cc3n21 | 5.29 | 4.92
9 | CCN1CCN(Cc2ccc(-c3cc4c(N[C@H](C)c5ccccc5)ncnc4[nH]3)cc2)CC1 | 2.57 | 4.54
10 | COc1cc2ncnc(Nc3ccc(F)c(Cl)c3)c2cc1NC(=O)/C=C/CN1CCCCC1 | 4.9 | 4.88
11 | COc1ccc(-c2ccc3c(N4CCOCC4)nc(N4C[C@@H](C)O[C@@H](C)C4)nc3n2)cc1CO | 4.36 | 4.25
12 | Nc1ncnc2c1c(-c1cccc(OCc3ccccc3)c1)cn2C1CC(CN2CCC2)C1 (centres undefined) | 3.24 | 4.71
